rat GALR2 ag: agonists of rat galanin receptor 2 (GALR2). 0.5% of 16,000 active. Galanin receptor type 2 (Rattus norvegicus), O08726. activation, % at 10 µM. cell-based GALR2 agonist screen; in the data active means activation above about 15%
S1P1 ag: activates the human S1P1 receptor; activation, % at 4.5 µM; Sphingosine 1-phosphate receptor 1 (Homo sapiens), P21453; 1.5% of 16,000 active; S1P1 agonist cell-based reporter assay; in the data active means activation above about 80%
Target sequence (P21453 whole entry, looked up): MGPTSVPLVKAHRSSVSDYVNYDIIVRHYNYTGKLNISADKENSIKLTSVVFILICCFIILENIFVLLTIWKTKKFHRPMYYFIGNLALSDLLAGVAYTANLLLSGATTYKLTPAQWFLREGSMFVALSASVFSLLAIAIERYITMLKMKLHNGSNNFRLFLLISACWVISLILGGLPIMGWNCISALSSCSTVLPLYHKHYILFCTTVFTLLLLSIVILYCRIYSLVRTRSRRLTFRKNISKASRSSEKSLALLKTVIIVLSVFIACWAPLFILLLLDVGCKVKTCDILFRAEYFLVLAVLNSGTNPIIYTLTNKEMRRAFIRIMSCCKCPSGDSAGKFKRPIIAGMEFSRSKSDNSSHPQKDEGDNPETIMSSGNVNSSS
NOTCH ag: agonists of NOTCH signaling; 0.4% of 15,000 active; NOTCH signaling luciferase reporter cells, luminescence; activation, % at 2.5 µM; AID 434982, 2010; in the data active means activation above about 2.2%
* = called active by the depositor; / = no result given. A selection: hits, their analogues and other compounds. The true share with any hit is near 2.2%.

SMILES	rat GALR2 ag	S1P1 ag	NOTCH ag
O=[N+]([O-])c1ccc(N2CCCCCC2)c([N+](=O)[O-])c1	-6	40	/
Cc1sc(-c2ccccc2)nc1CC(=O)NNC(=O)c1cccc(OC(F)(F)F)c1	-5	20	2.5*
Cc1cc(C(=O)NNC(=O)Nc2ccc(Cl)cc2)no1	-4	-7	0
COc1cccc2c1OCC2=O	-2	-12	0
O=C(c1sccc1Cl)N1CCCN(c2nccc(C(F)(F)F)n2)CC1	-5	7	0
Cc1ccc([N+](=O)[O-])cc1S(N)(=O)=O	-8	-5	0
Cc1cc(C(=O)Nc2c(-c3ccccc3)c(C(F)(F)F)nn2C)no1	-6	-1	0
CC(=O)Oc1c(C)c(C)c2oc(=O)ccc2c1C	-10	-4	0
CS(=O)(=O)/C(C#N)=C/c1ccccc1OCc1c(Cl)cccc1Cl	18*	30	0
NC(=O)c1cccc(CSCc2csc3ccccc23)c1	-5	-3	0
O=C1c2ccccc2S(=O)(=O)N1CC1CC1	-9	-15	0
CC(C)(C)C(=O)OCc1nc(-c2cc(-c3ccccc3)no2)cs1	4	21	-1
CC(=O)Nc1cccc(OCCOc2cccc(NC(C)=O)c2)c1	-3	10	0
Cc1ccc(C(=O)CSc2nc3ccccc3c(=O)[nH]2)cc1	-5	29	0
O=C(NC(=O)N1CCOCC1)c1nnc(-c2ccccc2)o1	-5	-17	-1
CNC(=S)N(Cc1ccccc1)Cc1cccs1	-5	-2	0
Cc1cc(C(=O)NNC(=O)CSCc2cccc3ccccc23)no1	-8	-10	2.8*
Cc1csc(-c2nc(-c3ccc(C(F)(F)F)cc3)no2)c1	-7	86*	-4
Cn1c(=O)c2c(NCc3ccccc3)cc(=O)n(C)c2n(C)c1=O	4	-37	8.5*
FC(F)(F)c1cnc(NCCCNC(=S)Nc2cccnc2)c(Cl)c1	-7	24	2.8*
Cc1onc(-c2ccccc2)c1NC(=O)Nc1ccc(C2=NC(C)(C)CO2)cc1	-4	-13	0
CCOC(=O)CCc1c(CC(=O)OCC)c[nH]c1/C=N/O	-9	2	0
O=C(NC(=O)c1ccc(S(=O)(=O)N2CCOCC2)cc1)Nc1ccc(Cl)cc1	-7	-89	0
Cc1nn(C(C)(C)C)c(C)c1/C=N/O	-5	-5	0
Cc1cc(-c2nnc(-c3cccc(C(F)(F)F)c3)o2)no1	-3	80*	0
SMILES	rat GALR2 ag	S1P1 ag	NOTCH ag
N/C(=N\OC(=O)c1ccc(-c2cccs2)s1)c1cccc(C(F)(F)F)c1	-5	65	1
N/C(=N\OC(=O)c1cccc(Cl)c1)c1cccc(C(F)(F)F)c1	-6	99*	0
Cc1c(C(=O)CCSc2ccc(Cl)cc2)sc2ccc(Cl)cc12	-7	-21	-1
O=C(/C(=C\c1ccccc1)n1ccnc1)c1ccccc1OCc1ccccc1	-9	121*	/
CN(C)/C=C(\C#N)C(=O)Nc1ccc(Cl)cc1Cl	-6	1	0
CC(=O)OC1C[C@H](n2cc(C)c(=O)[nH]c2=O)O[C@@H]1COS(=O)(=O)c1ccc(C)cc1 (stereo partly specified)	-6	-15	3.0*
CSc1sc(C(=O)NNC(=O)Nc2ccc(Cl)cc2)c2c1C1(CCC2)SCCS1	-7	-13	0
O=C1NCCN1CCNS(=O)(=O)c1ccc2c(c1)CCO2	-1	-8	-1
N=C(N)SCc1csc2ccccc12	-12	20	2.4*
CC1CN(C)C(C)c2cc[nH]c21 (stereo unspecified)	-7	-4	0
O=C1NCCN1CCNS(=O)(=O)c1ccc(S(=O)(=O)c2ccccc2)s1	5	84*	-1
CC(=O)c1csc(CS(=O)(=O)c2ccc(Cl)cc2)n1	-2	-14	0
O=c1ccc(=O)n(CCO)[nH]1	-1	4	0
NNC(=O)c1nc(-c2c(F)cccc2Cl)no1	-7	6	0
CC(C)(C)c1ccc(NC(=O)c2ccc(Cl)cc2)c([N+](=O)[O-])c1	-7	33	0
COC(=O)c1cc(NC(=S)NC(=O)c2ccccc2)ccc1N1CCOCC1	-5	88*	0
CC1CC(=O)Nc2ccccc2N1S(=O)(=O)c1cn(C)cn1 (stereo unspecified)	-6	121*	-1
Cc1nc(-c2ccccc2)sc1C(=O)NNC(=O)c1cccc2ccccc12	-6	-3	0
CCOC(=O)/C(C#N)=C/Nc1cc(F)ccc1C	-8	-8	0
O=C(N/N=C/c1cc(Cl)cc(Cl)c1O)C(=O)Nc1ccc(Cl)c(Cl)c1	-6	14	4.1*
O=C(O/N=C1/CCCc2occc21)c1ccc([N+](=O)[O-])cc1	0	-3	1
N#C/C(=C\c1ccc([N+](=O)[O-])cc1)C(=O)Nc1ccc(F)c(F)c1F	-5	1	0
O=C(NC(=O)N1CCOCC1)c1ccc([N+](=O)[O-])s1	2	89*	-1
O=C(Nc1ccccc1)Nc1nnc(C(F)(F)F)s1	-13	109*	0
COC(=O)CSCCC(=O)Nc1cc(C)on1	-4	-6	0
SMILES	rat GALR2 ag	S1P1 ag	NOTCH ag
CCOC(=O)c1cc(NC(=O)Nc2cccc(Cl)c2)ccc1Oc1cncc(Cl)c1	-12	80*	2
COc1ccc(-c2c(C#N)c(=O)[nH]c3c2c(C)nn3-c2ccccc2)cc1	-6	1	0
O=[N+]([O-])c1cc(Cl)c(-n2cccc2)cc1N1CCCCC1	-10	7	0
CSC(=NCc1sccc1CSc1ccc(Cl)cc1)NC#N	-5	97*	-1
CSc1nccc(-c2ccc(S(=O)(=O)Nc3cc(C(F)(F)F)cc(C(F)(F)F)c3)s2)n1	-5	88*	0
N#CCSC1=CC(=O)CC(c2ccccc2)S1 (stereo unspecified)	0	91*	0
CN(C)c1cccc(N(C)C)c1CNC(=O)c1ccccc1Cl	-4	-1	-1
O=C(c1ccccc1)C1CCN(C(=O)CS(=O)(=O)c2ccc(Cl)cc2)CC1	-2	1	0
O=C(c1ccc(Cl)cc1)c1cccs1	-6	4	0
O=C(CSc1nc2ccccc2c(=O)[nH]1)c1cc2ccccc2o1	-4	92*	0
CO[C@@H]1O[C@H](COC(C)=O)[C@H](OC(C)=O)[C@H](OC(C)=O)[C@H]1OC(C)=O	0	12	0
CSCCC(NC(=O)c1cccnc1SC)C(=O)O (stereo unspecified)	-7	1	-1
Cc1nc(C(N)=NC(=O)c2ccccc2)cs1	-3	-20	0
CCCOc1ccc(NC(C)=O)cc1	-8	-9	5.0*
c1ccc(N2CC3CCc4ccccc4C3=N2)cc1 (stereo unspecified)	23*	-39	0
COc1ccc(C(=O)N/N=C/c2cc(Cl)cc(Cl)c2O)cc1	-2	2	/
CS(=O)(=O)Cc1noc(-c2cc(C(F)(F)F)cc(C(F)(F)F)c2)n1	-6	-13	0
Cc1nc(-c2noc(-c3ccc(C(F)(F)F)cc3)n2)cs1	-6	14	0
O=c1ccc(-c2ccncc2)n[nH]1	23*	-9	-1
O=C(c1ccccc1)N1CCN(C(c2ccccc2)c2ccccc2)CC1	-7	27	0
COc1cc2ncnc(NNS(=O)(=O)c3cc(C)c(Cl)cc3C)c2cc1OC	-6	1	-1
CSCc1c(C)nn(C(=O)N(C)C)c1C	-6	-3	-1
COc1ccc(C(=O)CSc2n[nH]c(=O)n2Cc2ccco2)cc1	-2	3	2.2*

Bioassay records as filed in PubChem.
